Source: PubChem
Cardio protect: modulators protecting cardiomyocytes from myocardial damage | H9c2 cardiomyocytes, H2O2 injury protection, ATPLite, 2 h | protection from H2O2 cell death, % at 20 µM | 0.63% of 360,000 active;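 active means compounds giving at least 50% protection of heart cells from peroxide-induced death in the single-dose screen, raw or plate-pattern-corrected value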
HDAC3 inh: inhibitors of human histone deacetylase 3; inhibition, % at 8.3 µM; O15379; 0.15% of 320,000 active; AID 2718; recombinant HDAC3, fluorogenic peptide/trypsin coupled, fluorescence; in the data active means inhibition above about 26%, passing the limit was not always enough; inconclusive means no clear call, values can overlap the other calls
Target sequence (O15379 whole entry, looked up): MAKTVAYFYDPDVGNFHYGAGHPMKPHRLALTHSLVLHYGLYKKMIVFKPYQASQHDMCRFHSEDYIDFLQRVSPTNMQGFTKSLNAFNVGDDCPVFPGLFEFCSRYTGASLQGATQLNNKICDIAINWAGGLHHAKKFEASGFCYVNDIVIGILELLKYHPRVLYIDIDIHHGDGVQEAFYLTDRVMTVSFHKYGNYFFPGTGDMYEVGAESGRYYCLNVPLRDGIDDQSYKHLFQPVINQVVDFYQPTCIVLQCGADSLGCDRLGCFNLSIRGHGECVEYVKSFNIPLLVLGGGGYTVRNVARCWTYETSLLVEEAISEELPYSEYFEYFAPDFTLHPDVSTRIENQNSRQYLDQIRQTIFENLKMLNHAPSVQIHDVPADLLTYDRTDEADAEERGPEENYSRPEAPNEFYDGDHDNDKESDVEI
GRK2 aptamer HTS: inhibitors of human GRK2 displacing RNA aptamer; P25098; bead flow cytometry, FAM-aptamer displacement from GRK2; inhibition of aptamer binding, % at 10 µM; 0.59% of 330,000 active; AID 488847;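 active means inhibition of aptamer binding above 40%, roughly 3 SD of noise, on plates passing a quality check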;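 further: median bead fluorescence of bound FAM aptamer so fluorescent compounds give negative values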
Neddylation inh: inhibitors of human cullin neddylation. 0.58% of 360,000 active. P61081+Q13564. TR-FRET cullin neddylation, biochemical. inhibition, % at 25 µM; in the data active means inhibition above about 36%
Neddyl inh conf: confirmation of human cullin neddylation inhibitors; shares compounds with Neddylation inh; TR-FRET cullin neddylation biochemical assay; calls only at 25 µM; 13% of 1,800 active; AID 652217; in the data active means inhibition above about 40%;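 further: neddylation substrate is the cullin 1 ring ligase complex with SKP2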
Each line names hits and unclear results; the compound was inactive in the other large screens (follow-up assays come after a bar, where shown). A selection: hits, their analogues and other compounds. The true share with any hit is near 1.8%.

COc1ccc(NC(=O)COc2cccc3c2CCNC3=O)cc1	Cardio protect 68 (no result: HDAC3 inh, GRK2 aptamer HTS)
O=C(Cc1c[nH]c2ccccc12)N1CCN(S(=O)(=O)c2cccc(Cl)c2Cl)CC1	none
Cn1cnc(S(=O)(=O)Nc2ccc(OC(F)F)cc2)c1	Neddylation inh 49 | Neddyl inh conf inactive
O=c1c(-c2ccccc2)n[nH]c2ccccc12	none
Nc1c(C(=O)N/N=C/c2cccnc2)oc2nc(-c3ccccc3)cc(-c3ccco3)c12	Cardio protect 68, Neddylation inh 37 | Neddyl inh conf inactive
Cc1cc(OCC(=O)OCC(=O)N2c3ccccc3NC(=O)C2(C)C)ccc1Cl	none (no result: HDAC3 inh)
COc1cccc(NC(=O)c2oc3ccc(S(=O)(=O)N4CCOCC4)cc3c2C)c1	Cardio protect 85
Cc1oc(-c2cccs2)nc1CSCC(=O)NC1CC1	Neddylation inh 52 | Neddyl inh conf inactive
O=C1NC[C@H](CCCCN2C[C@H](Cc3ccc(O)cc3)N(CCc3ccc(O)cc3)C(=O)C2=O)N(Cc2ccccc2)C1=O	none (no result: Cardio protect, HDAC3 inh, GRK2 aptamer HTS)
O=C(NN(C(=O)c1ccccc1)c1cccs1)c1ccccc1	none (no result: HDAC3 inh, GRK2 aptamer HTS)
CCn1c(C)nc2cc(C(=O)NNC(=O)[C@@H](NC(=O)c3cc(OC)cc(OC)c3)C(C)C)ccc21	none
CN1OC[C@@H]2CN(C(=O)C(C)(C)C)[C@H](c3cccc(Oc4ccccc4)c3)C[C@@H]21	none (no result: HDAC3 inh, GRK2 aptamer HTS)
Cc1ccc(NC(=O)c2cccc(OCc3c(C)noc3C)c2)cc1	none
O=C(CCc1ccccc1)Nc1nnc(-c2ccccn2)o1	Neddylation inh 42 (no result: HDAC3 inh) | Neddyl inh conf active
O=C(/C=C/c1cccc(Br)c1)NCC1CCCCC1	none
NC(=S)N/N=C/c1ccccc1OCCSc1ccc(Cl)cc1	none (no result: HDAC3 inh)
CCOC(=O)C1CCN(c2cc3c(cc2NC(=O)c2ccccc2OCC)n(C)c(=O)n3C)CC1	Neddylation inh 46 | Neddyl inh conf inactive
O=C(/C=C/c1ccccc1Cl)Nn1cnc2ccccc2c1=O	none
COc1ccc(/C(C)=N\Nc2nc(-c3ccccc3)cc(=O)[nH]2)cc1	Neddylation inh 46 | Neddyl inh conf inactive
Cc1[nH]c(-c2ccccn2)nc(=S)c1Cl	Cardio protect 59
CCCc1ccc2oc(C(=O)N3CCN(c4cnccn4)CC3)c(C)c2c1	Neddylation inh 40 | Neddyl inh conf inactive
CCOc1ccc2nc(N3C(=O)CNC3=S)sc2c1	none (not shown: GRK2 aptamer HTS, Neddylation inh)
O=C(CCc1nc2ccccc2c(=O)[nH]1)OCCOc1ccc(Cl)cc1	Cardio protect 66
Cc1ccc(-c2ccc3nnc(SCC(=O)NCC4CCCO4)n3n2)cc1 (stereo unspecified)	HDAC3 inh inconclusive
N#Cc1cccnc1N1CCN(C(=O)COCC(=O)O)CC1	Neddylation inh 42 | Neddyl inh conf active
CCNC(=O)COC(=O)c1ccc(-c2nc3ccccc3s2)s1	Neddylation inh 56 | Neddyl inh conf inactive
O=C(COc1ccccc1F)NNC(=O)c1cccc(-n2cccc2)c1	none
CCOC(=O)/C=c1\s/c(=C\c2ccc(C(=O)OC)cc2)c(=O)n1CC(=O)Nc1ccccc1	Neddylation inh 40 | Neddyl inh conf inactive
CC(C)[C@H](N)c1cn([C@@H](CO)C(=O)N2CCNCC2)nn1	none
NC(=O)CCC(=O)N1CCCC(C(=O)c2ccc3c4c(cccc24)CC3)C1 (stereo unspecified)	Neddylation inh 44 | Neddyl inh conf inactive
O=C(CSc1ncn[nH]1)CSc1ncn[nH]1	HDAC3 inh 37
O=C(O)/C=C/C(=O)Nc1ccc2nccnc2c1	Neddylation inh 41 | Neddyl inh conf inactive
CC(C)(C)NC(=O)COC(=O)/C=C/c1ccc(F)cc1	none (no result: HDAC3 inh)
COc1cc(C(=O)N/N=C(\C)c2ccccn2)cc(OC)c1OC	Cardio protect 58
O=C(O)CNS(=O)(=O)c1ccc2[nH]c(=O)c(=O)[nH]c2c1	Neddylation inh 40 | Neddyl inh conf inactive
CC(=O)c1cccc(Nc2c3c(nc4ccccc24)CCC3)c1	none
O=C(COC(=O)Cc1c(Cl)cccc1Cl)NCc1ccco1	none
Cc1ccc2nc(N(CCN(C)C)C(=O)/C=C/c3cccs3)sc2c1	none (no result: HDAC3 inh)
C#CCNC(=O)C1=C[C@@H](C)C[C@@H](OCc2ccc(CO)cc2)O1	none
COC(=O)c1cccc(NC(=O)c2cccc(-n3cnnn3)c2)c1	none (no result: HDAC3 inh, GRK2 aptamer HTS)
CC(=O)NCc1ccc(-c2csc(NC(=O)CCc3nc4ccccc4c(=O)[nH]3)n2)s1	Cardio protect 90
CCc1ccc(-c2ccc3nnc(SCC(=O)NCC4CCCO4)n3n2)cc1 (stereo unspecified)	Neddylation inh 59
COc1ccc(-c2cc(-c3nnc(COC(=O)c4ccncc4)o3)c3ccccc3n2)cc1OC	Cardio protect 79 (not shown: Neddylation inh)
CCn1nc(NC(=O)C(C)C)c2cc3ccc(C)cc3nc21	Neddylation inh 39 | Neddyl inh conf inactive
COCCCNc1c2c(nc3ccccc13)CCC2	none (no result: HDAC3 inh, GRK2 aptamer HTS)
C#CCOc1ccc(C2C(C#N)=C(N)Oc3cc(O)ccc32)cc1 (stereo unspecified)	Neddylation inh 56 | Neddyl inh conf inactive
C[C@H](NC(=O)c1ncn2c1c(=O)[nH]c1ccccc12)c1ccccc1	Neddylation inh 40 (no result: HDAC3 inh, GRK2 aptamer HTS) | Neddyl inh conf active
COc1ccc([N+](=O)[O-])cc1NC(=O)CS(=O)(=O)c1ccc(C)cc1	none
O=C(NCCc1ccc(Cl)cc1)C1=CC=CN2CCS(=O)(=O)N=C12	Neddylation inh 46 | Neddyl inh conf active
Cc1cccc(-n2ncc3c(NCCCO)ncnc32)c1	Neddylation inh 39 | Neddyl inh conf inactive
O=C(c1[nH]c(C(F)(F)F)nc1-c1ccccc1)N1CCc2c([nH]c3ccccc23)C1	none (no result: HDAC3 inh, GRK2 aptamer HTS)
COc1ccc(-c2oc(=O)c3cc(OC)c(OC)cc3c2C#CCCCO)cc1	none (not shown: Neddylation inh)
COc1ccc(/C=N/NC(=O)c2ccc(NS(=O)(=O)c3cccs3)cc2)cc1	none
COc1cc(C(=O)NNC(=O)c2ccc3ccccc3n2)cc(OC)c1OC	Cardio protect 61
Cc1ccc2c(c1)c1c3n2CCN(C(=O)C2CC2)C3CCC1 (stereo unspecified)	Neddylation inh 45 | Neddyl inh conf inactive
Cc1sc2nc(SCC(=O)N(C)c3ccccc3)n(C)c(=O)c2c1C	none (no result: HDAC3 inh)
O=C(NC1CCCCC1)c1[nH]c(C(F)(F)F)nc1-c1ccccc1	none (no result: HDAC3 inh, GRK2 aptamer HTS)
FC(F)(F)c1cc(-c2ccco2)nc2ncnn12	none (not shown: Neddylation inh)
COc1ccc(OCC(=O)NCc2n[nH]c(=O)c3ccccc23)cc1	Cardio protect 78
CCCc1ccc2oc(C(=O)N3CCN(CCC(N)=O)CC3)c(C)c2c1	none
CC(OC(=O)c1snc(C(=O)NC2CCCCC2)c1N)C(=O)NC(C)(C)C (stereo unspecified)	Neddylation inh 40 | Neddyl inh conf active
O=C(O)c1cc(OCc2ccccc2)cc(OCc2ccccc2)c1	none
